According to the supplement of paper PMC7156485:
± gives the standard deviation of the averaged measurements.

Tested on: HCC1569
Assay: cell number relative to DMSO (% of DMSO); higher = more cells (less growth inhibition / toxicity)
Settings: concentration: 10 µM; 24 h
How it was run: (§1)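 Treatment: HCC1569 and TDF cells, 800 per well in 384-well plates with RPMI and 10% FBS, were given compounds at 10 µM for 24 h at 37 °C, in triplicate. Readout: after 3.7% formaldehyde fixation, cells were stained with a rabbit anti-H1.0 antibody, an AlexaFluor 647 secondary and DAPI. Reported values are H1.0 nuclear intensity or cell number as percent of the plate control, taken as the median of replicates, with positional smoothing for HCC1569.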
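Also: TDF denotes transformed human dermal fibroblasts of mesenchymal origin.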

Q: CON(C)C(=O)[C@H](O)[C@H](Cc1ccccc1)NC(=O)c1cc2cc(Cl)ccc2[nH]1 was tested. Which cell number did it give?
A: 103

Q: OC1c2ccccc2N=C2CCCN21 (centres undefined) [Peganole] was tested. Which cell number did it give?
A: 95

Q: Which cell number does the source give for COc1cc2ncc(-c3ccccc3)nc2cc1OC here?
A: 100

Q: O=c1cc(-c2ccc(O)cc2)oc2cc(O)c(C3OC(CO)C(O)C(O)C3O)c(O)c12 (centres undefined) [Isovitexin] was tested. Which cell number did it give?
A: 99.9

Tested on: TDF
Assay: as above
Settings: concentration: 10 µM; 24 h
How it was run: as §1

Q: For CC12C=CC(=O)C=C1CCC1C2C(O)CC2(C)C1CCC2(O)C(=O)CO (centres undefined) [Prednisolone], which cell number is on record?
A: 99.4

Q: For CC(N)(Cc1ccc(O)c(O)c1)C(=O)O (racemic), which cell number is on record?
A: 101

Q: For COc1c2occc2cc2ccc(=O)oc12 [Xanthotoxin], which cell number is on record?
A: 104

Q: CC1CCN(CCC2CCCN2S(=O)(=O)c2cccc(O)c2)CC1.Cl (centres undefined) was tested. Which cell number did it give?
A: 109

Q: How did the cell number turn out when Cl.c1ccc(-n2c(C3=NCCN3)cc3ccccc32)cc1 was run?
A: 92.4

Q: With Oc1cccc(-c2nc(N3CCOCC3)c3oc4ncccc4c3n2)c1 as the compound, how does the cell number read?
A: 70

Q: With CC[N+](CC)(CC)CC(=O)Nc1c(C)cccc1C.[Br-] [Lidocaine N-ethyl bromide quaternary salt] as the compound, how does the cell number read?
A: 108

Q: CC1CNCCN1S(=O)(=O)c1cccc2cnccc12.Cl.Cl (centres undefined) [H-7 dihydrochloride] was tested. Which cell number did it give?
A: 100

Q: Which cell number does the source give for C1CCC(C(CC2CCCCN2)C2CCCCC2)CC1.O=C(O)C=CC(=O)O (centres undefined) here?
A: 5.25

Q: With CCCCCC=CCC=CCCCCCCCCCCCC(=O)O [13(Z),16(Z)-Docosadienoic acid] as the compound, how does the cell number read?
A: 109

Q: With O=c1ccc2cc(O)c(O)cc2o1 [Esculetin] as the compound, how does the cell number read?
A: 94.7

Q: For CN1C(=O)CCC1c1cccnc1 (single isomer, unassigned; (-)) [(-)-Cotinine], which cell number is on record?
A: 112 ± 5.4

Q: CC1(C)CC=C(c2ccccc2)c2cc(/C=C/c3ccc(C(=O)O)cc3)ccc21 was tested. Which cell number did it give?
A: 91.6

Q: COc1ccccc1N1CCN(CCCCNC(=O)c2ccc3ccccc3c2)CC1 was tested. Which cell number did it give?
A: 111

Q: With O=C([O-])c1cc2cc(Cc3cccnc3)ccc2o1.[Na+] [Furegrelate sodium] as the compound, how does the cell number read?
A: 102

Q: With CC(C)Cc1ccc(CC(=O)O)cc1 [(4-isobutylphenyl)acetic acid] as the compound, how does the cell number read?
A: 110

Q: Which cell number does the source give for CC1=C(C)C(=O)C(CCCCC#CCCCC#CCO)=C(C)C1=O [Docebenone] here?
A: 75.3

Q: With CCCCC(C)(C)C(O)C=CC1C(O)CC(=O)C1CC=CCCCC(=O)O (centres undefined) [16,16-Dimethyl-prostaglandin E2] as the compound, how does the cell number read?
A: 110

Q: With CC(C=Cc1cccc(Oc2ccc(F)cc2)c1)N(O)C(N)=O (centres undefined) as the compound, how does the cell number read?
A: 101

Q: How did the cell number turn out when Cc1ccc2c(c1)C(N1CCN(C)CC1)=Nc1cccnc1N2 was run?
A: 102

Q: How did the cell number turn out when CCn1cc(C(=O)O)c(=O)c2cc(F)c(N3CCN(C)CC3)cc21.CS(=O)(=O)O.O.O [Pefloxacine mesylate dihydrate] was run?
A: 111

Q: CCCCC1CCC(c2nc(-c3ccncc3)no2)CC1 (centres undefined) [4-[5-(4-butylcyclohexyl)-1,2,4-oxadiazol-3-yl]pyridine] was tested. Which cell number did it give?
A: 98.3

Q: O=C([O-])c1cc(=O)c2c(OCC(O)COc3cccc4oc(C(=O)[O-])cc(=O)c34)cccc2o1.[Na+].[Na+] [Disodium Cromoglycate] was tested. Which cell number did it give?
A: 98.3

Q: With CC1=CC(=O)C2=C(C)CCC3C(C)C(=O)OC3C12 (centres undefined) [Leucomisine] as the compound, how does the cell number read?
A: 111

Q: Cl.NCCNC(=O)c1ncsc1-c1cccc(F)c1 [Ro 41-1049 hydrochloride] was tested. Which cell number did it give?
A: 90.9

Q: CCCCCCCCC=CCCCCCCCCCC(=O)O [11(E)-Eicosenoic acid] was tested. Which cell number did it give?
A: 101

Q: With CCC=CCC=CCC=CCC=CCC=CCC=CCCC(=O)O [Docosahexaenoic acid] as the compound, how does the cell number read?
A: 97.5 ± 3.1

Q: Which cell number does the source give for CS(=O)c1ccc(-c2nc(-c3ccc(F)cc3)c(-c3ccncc3)[nH]2)cc1.Cl (centres undefined) here?
A: 99.5

Q: How did the cell number turn out when C[C@H]1CN(C[C@H](Cc2ccccc2)C(=O)NCC(=O)O)CC[C@@]1(C)c1cccc(O)c1 was run?
A: 102

Q: Which cell number does the source give for O=C1NC(C(=O)O)CS1 (centres undefined) [Procysteine] here?
A: 110

Q: How did the cell number turn out when COC(=O)C1C2CC3c4[nH]c5cc(OC)ccc5c4CCN3CC2CC(OC(=O)c2cc(OC)c(OC)c(OC)c2)C1OC (single isomer, unassigned; (-)) [(-)-Isoreserpine] was run?
A: 107

Q: Cc1cc2nc3c(=O)[nH]c(=O)nc-3n(C)c2cc1C=O was tested. Which cell number did it give?
A: 97.8

Q: With O=C1c2c(O)cc(O)cc2O[C@H](c2cc(O)c(O)c(O)c2)[C@H]1O as the compound, how does the cell number read?
A: 99.5

Q: For CCCCCCCC/C=C\CCCCCCCC(=O)NCC(=O)O [[(9Z)-9-octadecenoylamino]acetic acid], which cell number is on record?
A: 100

Q: With CCCCCCCCCCCCCCC(O)C(O)C(N)CO (centres undefined) [Phytosphingosine] as the compound, how does the cell number read?
A: 75.6

Q: With CC1C(=O)OC2C(O)C34C5CC(C(C)(C)C)C36C(OC(=O)C6O)OC4(C(=O)O5)C12O (centres undefined) [Ginkgolide B] as the compound, how does the cell number read?
A: 104

Q: How did the cell number turn out when CON(C)C(=O)[C@H](O)[C@H](Cc1ccccc1)NC(=O)c1cc2cc(Cl)ccc2[nH]1 was run?
A: 110

Q: How did the cell number turn out when OC1c2ccccc2N=C2CCCN21 (centres undefined) [Peganole] was run?
A: 93.7

Q: For COc1cc2ncc(-c3ccccc3)nc2cc1OC, which cell number is on record?
A: 94.5

Q: Which cell number does the source give for O=c1cc(-c2ccc(O)cc2)oc2cc(O)c(C3OC(CO)C(O)C(O)C3O)c(O)c12 (centres undefined) [Isovitexin] here?
A: 109
